In PubChem BioAssay AID1259415 (National Center for Advancing Translational Sciences (NCATS), 2018):
The whole screen tested about 410,000 compounds, of which about 18,000 (4.4%) were called active. Roughly 7% stayed inconclusive and do not appear here. Shown is part of a subset that was picked to be rich in actives. Unmarked numbers belong to inactive results. Cut-off read from the data, not from the text of the source: active = activity change below about -60%; inconclusive = no clear call, values can overlap the other calls; inactive = above about -39%.

assay: qHTS Assay for inhibitors of the human cytomegalovirus (HCMV); settings: HFF cells, HCMV-luciferase reporter, 72 h; at 57.5 µM; active compounds read low
Method in brief: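 After 16 h attachment at 37C, HFF cells received test compound and HCMV-luciferase (1 PFU/cell); reporter luminescence read 72 h later, data normalized against buffer-only and known inhibitor Salinomycin.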
% is set by controls: 0 for no effect and ±100 for the full control effect.

Row | SMILES | activity change, negative = inhibition
1 | CN(c1cccc(NC(=O)Nc2ccc(Cl)cc2)c1)S(C)(=O)=O | -81.1% (active)
2 | Cc1cn(C)c(CC(=O)NCc2ccccc2)c1C(=O)O | 16.2%
3 | Cc1ccc(C)c(NC(=O)c2ccc3nccnc3c2)c1 | -67% (active)
4 | CCc1nn(CC(=O)N2CCN(c3ccc(Cl)cc3)CC2)c(=O)c2cc3occc3n12 | -13.8%
5 | Cn1c(=O)c2c(-c3ccccc3Br)n(Cc3ccccc3)cc2n(C)c1=O | -17.1%
6 | C[C@@H]1CN([C@@H](C)CO)C(=O)CCCn2nncc2CO[C@H]1CN(C)C(=O)Nc1ccc(C(F)(F)F)cc1 | 8.54%
7 | COc1ccccc1NC(=O)c1oc2ccccc2c1NC(=O)C(C)C | 0.436%
8 | CCOC(=O)c1ccc(NC(=O)c2c(NCc3cccs3)sc3c2CCCC3)cc1 | -7.9%
9 | CN(C)c1ccc(NC(=O)CSc2nc(-c3ccco3)cc(C(F)(F)F)n2)cc1 | 13.1%
10 | O=C(Nc1ccc(Cl)cc1)c1csc(C(O)c2cccc(C(F)(F)F)c2)n1 (stereo not given) | -20.2%
11 | Cc1nc(-c2nnc(SCC(=O)Nc3cc(C(F)(F)F)cc(C(F)(F)F)c3)n2C)cs1 | 18.5%
12 | Cc1ccc(-n2c(SCC(=O)N3CCC(C(=O)O)CC3)nc3ccccc3c2=O)cc1C | 6.85%
13 | CC(C)CCC(C)NC(=O)c1ccc2nccnc2c1 (stereo not given) | 43%
14 | COc1ccc(NC(=O)c2sc3nc[nH]c(=O)c3c2C)cc1 | 52.3%
15 | CCc1ccc(NC(=O)c2sc3nc4c(cc3c2N)CN(CC)CC4)cc1 | -27.1%
16 | C=CCN1C(=O)C(Cc2ccc(OCC)cc2)SC1=Nc1ccc(C(=O)O)cc1 (stereo not given) | 10.9%
17 | O=C(Nc1cccc(Cl)c1)C1CCCN(c2cnccn2)C1 (stereo not given) | -9.65%
18 | COc1ccccc1CNC(=O)CCn1c(=O)c2ccccc2n(CC(=O)Nc2cccc(Cl)c2)c1=O | -39.6%
19 | CCOc1ccc2c(c1)C(c1ccc(C)cc1)=NNC(c1ccc(C)cc1)=N2 | 9.03%
20 | CCOC(=O)c1c(NC(=O)C2(C)Cc3ccccc3C(=O)O2)sc2c1CCCC2 (stereo not given) | -77.4% (active)
21 | CCOc1ccc(S(=O)(=O)c2cn(Cc3ccc(OC)cc3)c3ccc(F)cc3c2=O)cc1 | 5.49%
22 | O=C1C(=O)N(c2ccccc2)c2ccccc21 | 43.2%
23 | COc1ccc(Sc2ccc(NC(=O)c3cccc(Cl)c3)cc2C#N)cc1 | -22.8%

Row | SMILES | activity change, negative = inhibition
24 | Cc1ccc(Cl)cc1NC(=O)NC1COc2ccccc2C1 (stereo not given) | -3.29%
25 | CCOC(=O)N1CCN(C(c2ccnc3ccccc23)c2nnnn2-c2c(C)cccc2C)CC1 (stereo not given) | -0.353%
26 | COC(=O)c1ccccc1NC(=O)c1cnn(-c2ccc(F)cc2)c1-n1cccc1 | -4.4%
27 | O=C1C(C=NCC2CCCO2)=C(O)c2ccccc21 (stereo not given) | 69.7%
28 | Cc1ccsc1C(=O)OCC(=O)c1cc(C)n(CC2CCCO2)c1C (stereo not given) | -75.9% (active)
29 | Oc1c(C(c2ccc(F)cc2)N2CCN(Cc3ccccc3)CC2)sc2nc(-c3ccco3)nn12 (stereo not given) | -3%
30 | CC1COc2ccccc2N1S(=O)(=O)c1ccccc1 (stereo not given) | -16.1%
31 | O=C(NCCCO)C(=O)Nc1c2c(nn1-c1ccccc1)CSC2 | -2.71%
32 | Cc1c(Cl)cccc1NC(=O)CCS(=O)(=O)c1ccc2c(c1)oc(=O)n2C | -4.78%
33 | Cc1[nH]n(-c2cccc(Cl)c2)c(=O)c1-c1ccc(Cl)cc1 | -66.9% (active)
34 | CCc1c(C)nc2c(OC)cccc2c1Cl | -75.4% (active)
35 | CC(=O)c1ccccc1NC(=O)COC(=O)C1COc2ccccc2O1 (stereo not given) | -15%
36 | CCNC(=O)C1CCCN(C(=O)c2ccc(OC)cc2OC)CC1 (stereo not given) | -11.4%
37 | COc1ccc(S(=O)(=O)N2CCN(c3ccc(F)cc3)CC2)cc1-c1noc(C)n1 | -18.6%
38 | CC1(C(=O)NCc2cccc3ccccc23)CCN1Cc1ccc(-c2ccccc2)o1 (stereo not given) | -20.5%
39 | CC1=Nc2cc(C(=O)N3CCC(C)CC3)ccc2Sc2ccc(Cl)cc21 | -34.1%
40 | CSCCC(c1nnnn1C(C)(C)C)N1CCC(n2c(=O)[nH]c3ccccc32)CC1 (stereo not given) | -37.7%
41 | OC(c1ccccc1)(c1ccccc1)C1CCN(CCCOc2ccccc2)CC1 | 2.18%
42 | CC(C)C[C@H]1CN([C@@H](CC(C)C)CN2CCC[C@@H]2CN2C(=O)C(=O)NC[C@@H]2Cc2ccccc2)C(=O)C(=O)N1CCc1ccccc1 | -63.2% (active)
43 | COc1ccc(C(=O)Nc2onc3c2CCCC3)cc1 | 1.09%
44 | O=c1[nH]c2ccccc2n1C1CCN(C(c2ccnc3ccccc23)c2nnnn2Cc2ccccc2)CC1 (stereo not given) | -61.4% (active)
45 | CCn1c(=O)c(=O)n(CC)c2cc(N3CCCCC3)c(NC(=O)c3cccc(F)c3)cc21 | -12.9%
